These results are taken from PubChem BioAssay.

Results filed as inconclusive are left out. The source made the active and inactive calls.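 Rule for the calls: active = GFP response, as percent of the DMSO control, above the screen-wide mean plus 3 SD, about 139; inconclusive = no response measured because the compound's own fluorescence interfered; inactive = the rest.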

The assay can be described thus: modulators of MEP2-GFP levels in yeast, primary screen, S. cerevisiae, multiplex flow cytometry (AID 1867).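 Note: median GFP channel fluorescence of barcode-gated MEP2-GFP cells measured by flow cytometry.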 The following applies: S. cerevisiae MEP2-GFP strain, 3 h, at 10 µM, hits give high values, 100% means same as DMSO wells. Background: Flow cytometry measures light scatter and fluorescence of single cells or particles in a stream.
`CCC(C)NCCOc1ccc(C(C)(C)c2ccccc2)cc1` (stereo not given): the GFP response vs DMSO is 99.3% (inactive).

Turning to `O=C(NCc1ccc(N2CCCC2=O)cc1)c1ccc(F)cc1`, the GFP response vs DMSO was 106% (inactive).

`CC1(C)O[C@@H]2C[C@H]3[C@@H]4C[C@H](F)C5=CC(=O)CC[C@]5(C)[C@H]4[C@@H](O)C[C@]3(C)[C@]2(C(=O)CO)O1`: the GFP response vs DMSO is 95.6% (inactive).

Take `N/C(=N\OC(=O)CCCOc1ccc(Cl)cc1Cl)c1ccncc1`: the GFP response vs DMSO is 110% (inactive).

With `COCCCN1C(=O)/C(=C\c2cccs2)C(C(=O)OC)=C1C`, the GFP response vs DMSO is 106% (inactive).

Take `Cc1ccc2nc(C)c3c(c2c1)OC(C(C)(Cl)Br)C3` (stereo not given): the GFP response vs DMSO is 102% (inactive).

With `CC12COC3(C(=O)Nc4ccc(F)cc4)CC1CCC32C` (stereo not given), the GFP response vs DMSO is 126% (inactive).

As to `Cc1ccnc(NS(=O)(=O)c2ccc(N)cc2)n1`, the GFP response vs DMSO is 99.7% (inactive).

In the case of `CC1(C)CC(=O)c2cnc(NC(=O)C3CCCC3)nc2C1`, the GFP response vs DMSO is 96.2% (inactive).

For `COc1ccc(CCN2CNc3c(c(=O)n(C)c(=O)n3C)C2)cc1OC`, the GFP response vs DMSO was 103% (inactive).

As to `O=C(O)CCCc1ccccc1`, the GFP response vs DMSO is 96.2% (inactive).

On to `CCCNCC(O)COc1ccccc1C(=O)CCc1ccccc1` (stereo not given), for which the GFP response vs DMSO was 110% (inactive).

For `COc1ccc(C(=O)O)cc1F`, the GFP response vs DMSO is 107% (inactive).

For `COc1cc(C)nc(-n2nc(C)cc2OC)n1`, the GFP response vs DMSO is 103% (inactive).

`CCCCCCC(=O)N(O)C1CC(=O)N(Cc2ccccc2)C1=O` (stereo not given): the GFP response vs DMSO is 101% (inactive).

For the molecule `CC(=O)N1CCN(c2ccc(NC(=O)/C=C/c3ccccc3)cc2)CC1`, the GFP response vs DMSO was 98.7% (inactive).

Consider `Cc1ccc(Nc2ncccc2C(=O)O)cc1C`, for which the GFP response vs DMSO was 123% (inactive).

`CCCCCCCC(=O)OCC(O)CO` (stereo not given): the GFP response vs DMSO is 103% (inactive).

Regarding `CSCCC(NC(C)=O)C(=O)Oc1ccc2c3c(c(=O)oc2c1)CCCC3` (stereo not given), the GFP response vs DMSO was 101% (inactive).

`CC(C)CN1CCN(Cc2ccc(C#CC(C)(C)O)cc2)CC1CCO` (stereo not given): the GFP response vs DMSO was 132% (inactive).

In the case of `Cc1nc(C2CC(=O)OC23CCCCC3)cs1` (stereo not given), the GFP response vs DMSO was 106% (inactive).

For `CO[C@H]1C=CO[C@@]2(C)Oc3c(C)c(O)c4c(O)c(c(C=NN5CCN(C)CC5)c(O)c4c3C2=O)NC(=O)C(C)=CC=C[C@H](C)[C@H](O)[C@@H](C)[C@@H](O)[C@@H](C)[C@H](OC(C)=O)[C@@H]1C`, the GFP response vs DMSO is 127% (inactive).

`COc1cccc(-n2cc(CNCc3c(C(=O)N(C)C)nc4ccc(Cl)cn34)cn2)c1`: the GFP response vs DMSO was 106% (inactive).

As to `S=C(c1ccc2c(c1)OCO2)N1CCCCC1`, the GFP response vs DMSO is 104% (inactive).

For `CC(C)Oc1ccc2c(=O)c(-c3ccccc3)coc2c1`, the GFP response vs DMSO is 101% (inactive).

Regarding `CCn1cc(CN2N=C(C)CC2c2ccccc2)c(C)n1` (stereo not given), the GFP response vs DMSO was 120% (inactive).

With `CCCCOc1ccc(C(=O)CCN2CCCCC2)cc1`, the GFP response vs DMSO was 96.6% (inactive).

Regarding `NCCCC(N)(C(=O)O)C(F)F` (stereo not given), the GFP response vs DMSO was 99.7% (inactive).

As to `C[N+](C)(C)CCOP(=O)([O-])OC[C@H](O)CO`, the GFP response vs DMSO was 103% (inactive).

In the case of `O=C(O)C1CCN(C(=O)COc2ccc3c4c(c(=O)oc3c2)CCC4)CC1`, the GFP response vs DMSO was 105% (inactive).

On to `COc1ccc(OC)c(S(=O)(=O)N2CCCc3ccccc32)c1`, for which the GFP response vs DMSO is 104% (inactive).

For the molecule `COc1ccc2[nH]c(=O)c3c(c2c1)OC(C)(C)C=C3`, the GFP response vs DMSO was 105% (inactive).

Turning to `CCN1CCN(C(=S)c2ccc(OC)cc2)CC1`, the GFP response vs DMSO was 99.6% (inactive).

Consider `C=CCOc1ccc(C(=O)CC)cc1OC`, for which the GFP response vs DMSO is 105% (inactive).

For the molecule `CCc1cccc2c3c([nH]c12)C(CC)(CC(=O)O)OCC3` (stereo not given), the GFP response vs DMSO was 106% (inactive).

For `COc1ccc(OC(C)C(=O)Nc2ccccc2F)cc1` (stereo not given), the GFP response vs DMSO was 99.7% (inactive).

With `CCCC(=O)Nc1ccccc1NC(C)=O`, the GFP response vs DMSO is 102% (inactive).

Turning to `O=C(O)CCCCCCNC(=O)c1cncc(O)c1`, the GFP response vs DMSO is 107% (inactive).

For `COc1ccc(Br)cc1C(=O)Nc1ccc(C(=O)O)cc1`, the GFP response vs DMSO is 105% (inactive).

For `CC[N+]1(CC)CC2=Cc3ccccc3CC2C1` (stereo not given), the GFP response vs DMSO was 121% (inactive).
